The campaign covered roughly 290,000 compounds. About 890 (0.31%) were called active. Cut-off read from the data, not from the text of the source: active = inhibition mostly above about 52% (no sharp cut-off); inactive = mostly below about 76%. What follows is part of a selection rich in actives, with near analogues and random picks from the rest.
Assay: inhibitors of HIV fusion peptide binding, primary screen, biochemical, uHTS, fluorescence dequenching (AID 1986)
Settings: cell-free peptide binding, 30 min, stronger effect = higher value
[1] = measured here: repeat confirmation average inhibition, at 18.6 µM

| SMILES | inhibition (at 20 µM) | inhibition [1] [%] |
| --- | --- | --- |
| COC(=O)Cn1cc(C=C2C(=O)NC(=O)NC2=O)c2ccccc21 | 10% (inactive) |  |
| COC(=O)N(C)c1ccc(C(O)(C(=O)OC)C(F)(F)F)cc1 (centres undefined) | 0% (inactive) |  |
| COCCNC(=O)Cn1cc(C=C2C(=O)NC(=O)NC2=O)c2ccccc21 | 43.1% (inactive) |  |
| CCOC(=O)c1c(C)c(P(=S)(N2CCOCC2)N2CCOCC2)n(C)c1C | -1.8% (inactive) |  |
| CCC(=O)c1cn(Cc2ccccc2)c2ccccc12 | -1.1% (inactive) |  |
| O=C(O)Cn1cc(C=C2C(=O)NC(=O)NC2=O)c2ccccc21 | 4.8% (inactive) |  |
| COCCCNC(=O)Cn1cc(/C=C2\C(=O)NC(=O)N(c3ccccc3F)C2=O)c2ccccc21 | 159% (inactive) |  |
| O=C(COc1ccccc1)c1cn(Cc2ccccc2)c2ccccc12 | 80.8% (active) |  |
| CC(C)n1c(=O)c(C=Nc2ccc(Cl)cc2)c(O)n(Cc2ccco2)c1=O | 52.7% (inactive) | 4.1 |
| COCCNC(=O)Cn1cc(/C=C2\C(=O)NC(=O)N(c3ccccc3F)C2=O)c2ccccc21 | 159% (inactive) |  |
| O=C1N(c2cccc(Cl)c2)C(c2cccnc2)N2CCCN12 (centres undefined) | -0.5% (inactive) |  |
| Cc1cc(/C=C2\C(=O)NC(=O)N(Cc3ccccc3Cl)C2=O)c(C)n1-c1ccc(C(=O)O)cc1 | 67.8% (inactive) | 40.6 |
| O=P(/C(=N/O)N1CCOCC1)(N1CCOCC1)N1CCOCC1 | 2.4% (inactive) |  |
| CC(C)n1c(=O)c(C=Nc2ccc(Br)cc2)c(O)n(Cc2ccco2)c1=O | 66.2% (active) |  |
| CCn1nc(-c2cccs2)nc2c(=O)n(C)c(=O)nc1-2 | 1.6% (inactive) |  |
| CC(C)n1c(=O)c(C=Nc2ccc(F)cc2)c(O)n(Cc2ccco2)c1=O | 0.1% (inactive) |  |
| CCCCCC(=O)N[C@@H](c1ccccc1)[C@@H](O)C(=O)O[C@H]1C[C@@]2(O)[C@@H](OC(=O)c3ccccc3)C3[C@](C)(C(=O)[C@H](O)C(=C1C)C2(C)C)[C@@H](OC1OCC(O)C(O)C1O)C[C@H]1OC[C@@]31OC(C)=O (some centres undefined) | 0% (inactive) |  |
| O=C(O)c1cccc2c1NC(C(=O)O)C1CC(Sc3ccccc3[N+](=O)[O-])C(Cl)C21 (centres undefined) | 63.2% (active) |  |
| CC/C(=N\NC(=O)c1ccccc1O)c1c(O)n(C2CCCCC2)c(=O)[nH]c1=O | 51.3% (inactive) | 46.2 |
| COCCNC(=O)Cn1cc(/C=C2\C(=O)NC(=O)N(c3cccc(C)c3C)C2=O)c2ccccc21 | 90.2% (active) | 50.7 |
| CCOP(=O)(OCC)C(NC(=O)C(C)C)C(Cl)(Cl)Cl (centres undefined) | 0.1% (inactive) |  |
| COc1ccc(C(=O)CC2(CC(=O)c3ccc(OC)cc3)C(=O)N(C)C(=O)N(C)C2=O)cc1 | 3.7% (inactive) |  |
| CCn1cc(C=C2C(=O)N(C)C(=O)N(C)C2=O)c2ccccc21 | 6.6% (inactive) |  |
| CCN1C(=O)NC(=O)/C(=C\c2cn(CC(=O)N3CCCCC3)c3ccccc23)C1=O | 92.7% (active) |  |
| CC(Cc1ccccc1)[n+]1cc(/N=C(\[O-])Nc2ccccc2)on1 (centres undefined) | -1.8% (inactive) |  |
| CC1=C(C(=O)O)N2C(=O)C(NC(=O)Cc3ccccc3)C2SC1 (centres undefined) | 3.3% (inactive) |  |
| CCn1nc(-c2ccccc2)nc2c(=O)n(C)c(=O)nc1-2 | 80.2% (active) | 60.9 |

| SMILES | inhibition (at 20 µM) | inhibition [1] [%] |
| --- | --- | --- |
| COc1ccc(CCNCc2cccn2C)cc1 | -1.8% (inactive) |  |
| O=C(O)c1ccc(N=Cc2c(O)[nH]c(=O)[nH]c2=O)cc1 | 15.8% (inactive) |  |
| CN1CCN(c2ccccc2N)CC1 | 1.6% (inactive) |  |
| Cc1ccc(-n2c(O)c(C=NC3CCCC3)c(=O)[nH]c2=O)c(C)c1 | 2.6% (inactive) |  |
| CCc1cc(=O)oc2c(C)c(OCC(=O)N3C[C@H]4C[C@@H](C3)c3cccc(=O)n3C4)ccc12 | 1.3% (inactive) |  |
| O=C(Cn1cc(C=C2C(=O)NC(=O)NC2=O)c2ccccc21)NCC1CCCO1 (centres undefined) | 61.4% (active) | 112 |
| O=C(NCc1ccccn1)c1ccccc1Cl | -1.3% (inactive) |  |
| Cc1ccc2c(c1Cl)NC(C(=O)O)C1CC(Sc3ccccc3[N+](=O)[O-])C(Cl)C21 (centres undefined) | 63% (inactive) | 28 |
| CCOC(=O)c1cc(CC)sc1/N=C/C1C(=O)NC(=S)NC1=O | 30.8% (inactive) |  |
| CCN(CC)C(=O)Cn1cc(C=C2C(=O)N(C)C(=O)N(C)C2=O)c2ccccc21 | 9.3% (inactive) |  |
| O=C(C1c2ccccc2C(=O)N2CCc3ccccc3C12)N1CCC2(CC1)OCCO2 (centres undefined) | -2.3% (inactive) |  |
| NC(=O)c1cn(C2CCCCC2)c2ccccc2c1=O | -1.7% (inactive) |  |
| CC(=O)c1ccc2c(c1)C1C(Cl)C(Sc3ccccc3[N+](=O)[O-])CC1C(C(=O)O)N2 (centres undefined) | 54.5% (inactive) | 1.3 |
| CCOC(=O)C1CCN(C(C)C(=O)c2c(C)[nH]c3cc(C)ccc23)CC1 (centres undefined) | 8.4% (inactive) |  |
| CCOC(=O)Cn1cc(C=C2C(=O)N(C)C(=O)N(C)C2=O)c2ccccc21 | 58.4% (active) | 149 |
| Cc1cc(/C=C2\C(=O)NC(=O)N(Cc3ccccc3)C2=O)c(C)n1-c1ccc(Cl)c(C(=O)O)c1 | 52.5% (active) |  |
| O=C1NC(=O)[C@]2(Cc3ccccc3N3CCN(c4ccccc4)CC32)C(=O)N1Cc1ccccc1 (some centres undefined) | 1.5% (inactive) |  |
| CC1Oc2cc3c(-c4c(O)cc(O)c5c(O)c6c(cc45)OC(C)C(C)C6=O)c(O)cc(O)c3c(O)c2C(=O)C1C (centres undefined) | 54.2% (active) |  |
| CC(C)(C)C(=O)c1cn(Cc2ccccc2)c2ccccc12 | -0.8% (inactive) |  |
| CCOC(=O)C1CCN(Cc2ccc(Cl)nc2)CC1 | -0.9% (inactive) |  |
| CN1C(=O)C(=Cc2cn(CC(=O)N3CCCC3)c3ccccc23)C(=O)N(C)C1=O | 9.1% (inactive) |  |
| CCOC(=O)C1(c2ccccc2)CCN(CCC(=O)Nc2ccccc2OC)CC1 | 1.8% (inactive) |  |
| COc1ccc(-c2nc3ccc(C(=O)N4CCC5(CC4)OCCO5)cc3nc2-c2ccc(OC)cc2)cc1 | -1.1% (inactive) |  |
| CCn1nc(/C=C/c2ccccc2)nc2c(=O)n(C)c(=O)nc1-2 | 1.1% (inactive) |  |
| CCC1CCCCN1P(=O)(c1ccc(C)o1)C(C)(C)C (centres undefined) | 5.9% (inactive) |  |
| COC(=O)Cn1cc(C=C2C(=O)N(C)C(=O)N(C)C2=O)c2ccccc21 | 118% (active) | 98.7 |
| Cc1cc(/C=C2\C(=O)NC(=O)N(c3ccccc3)C2=O)c(C)n1-c1ccc(C(=O)O)c(Cl)c1 | 9.8% (inactive) |  |

— PubChem BioAssay AID1986 (Sanford-Burnham Center for Chemical Genomics, 2009)
